# Bioassay records from PubChem BioAssay.
# The list is not random: actives were taken first. Their share in the collection is about 6.9%.
# MCF10A rerep – induces DNA re-replication in MCF 10a normal breast cells; Potency, µM (top dose mostly 46.1 µM), without a hit: top-dose activity, positive = re-replication, hits mostly activators; AID 624296; MCF 10A DNA re-replication, Hoechst nuclear intensity, 48 h; hit rate 2.9% among 350,000; note: potency is the fitted concentration of half-maximal effect; % of control where 0% means no effect; nearly all actives have a fitted effect of over 50% in size
# IL-1B inflam inh – inhibitors of inflammasome signaling (IL-1 beta secretion); THP-1 LPS/ATP IL-1B secretion, AlphaLISA, 16 h; stronger effect = lower value; activity change, % at 57.5 µM; hit rate 4.7% among 360,000; in the data active = activity change below about -50%; inconclusive = mostly about -30% to -49%; note: % is set by controls: 0 for no effect and ±100 for the full control effect
#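 Secreted IL-1B measured by AlphaLISA bead assay after 16 h compound exposure of THP-1 cells; compounds (final up to 57.5 uM) added 1 h before LPS (250 ng/mL) and ATP (1.25 mM) stimulation; lower signal means less secretion.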
# Vif-APOBEC3G blk – Vif-A3G binding inhibition. hit rate 0.076% among 410,000. Potency, µM (series often up to 46.1 µM), for inactives: top-dose activity, negative = active, most hits filed as inhibitors. HeLa A3G-eYFP + Vif (tagged APOBEC3G with the HIV-1 protein that degrades it), YFP fluorescence, overnight; note: potency is the fitted concentration of half-maximal effect; % is set by controls: 0 for no effect and ±100 for the full control effect; nearly all actives have a fitted effect of over 60% in size
# Target sequence (Q9HC16 whole entry, looked up): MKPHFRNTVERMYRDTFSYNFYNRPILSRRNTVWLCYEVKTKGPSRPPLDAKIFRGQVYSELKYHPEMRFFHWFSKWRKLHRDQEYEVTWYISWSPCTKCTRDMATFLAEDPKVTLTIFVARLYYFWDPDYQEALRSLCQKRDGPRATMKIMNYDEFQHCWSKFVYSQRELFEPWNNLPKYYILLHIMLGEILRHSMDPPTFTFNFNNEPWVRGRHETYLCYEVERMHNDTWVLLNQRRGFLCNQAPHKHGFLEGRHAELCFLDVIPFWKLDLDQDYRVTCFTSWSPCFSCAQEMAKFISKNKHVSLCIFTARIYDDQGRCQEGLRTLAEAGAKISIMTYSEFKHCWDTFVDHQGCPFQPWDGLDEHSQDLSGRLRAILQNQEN
#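 Read-out is eYFP fluorescence (Ex 488/Em 500-530) from Vif-expressing HeLa A3G-eYFP cells; more signal means A3G escaped Vif-mediated degradation. Cells plated overnight, compound pinned in, incubated overnight at 37 deg C.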
# Vif-A3F inh – Vif-A3F binding inhibition; Potency, µM (top dose mostly 46.1 µM), for inactives: at the top dose activity, negative = active; hit rate 0.2% among 390,000; HeLa A3F-eYFP + Vif (tagged APOBEC3F with the HIV-1 protein that degrades it), YFP fluorescence increase; AID 602313; note: potency is the fitted concentration of half-maximal effect; % of control where 0% means no effect; nearly all actives have a fitted effect of over 65% in size
#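 Fluorescence increase (Ex 488/Em 500-530) after overnight compound treatment at 37 deg C flags inhibition of Vif-driven A3F-eYFP loss in stable HeLa A3F-eYFP/Vif cells seeded overnight beforehand.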
# SW480 rereplic – induces DNA re-replication in SW480 colon adenocarcinoma cells | SW480 DNA re-replication, Hoechst DNA content imaging, 48 h | Potency, µM (doses to about 46.1 µM), for the others: top-dose re-replication activation, hits mostly activators | hit rate 1.8% among 340,000 | AID 624297; note: potency is the fitted concentration of half-maximal effect; % of control where 0% means no effect; nearly all actives have a fitted effect of over 55% in size
#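 Compounds, transferred as 23 nL by pin tool, were incubated with cells for 48 hr; DNA content per nucleus was then quantified by Hoechst staining and fluorescence plate imaging.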
# Giardia killer – Giardia lamblia killing; Giardia lamblia trophozoite viability; activity change, % at 7.66 µM, hits read low; hit rate 0.15% among 340,000; AID 540267; in the data active = activity change below about -80%; inconclusive = between about -30% and that limit;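 note: parasites exposed to compound for two days anaerobically before the ATP read; % is set by controls: 0 for no effect and ±100 for the full control effect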
#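 Each well holds 100 Giardia trophozoites and compound. After two days (48 hrs) at 37 deg C in anaerobic conditions, ATP is quantified by luminescence.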
# Active calls of the source: *; ? = inconclusive; . = no result given; [ ] = another dose, or the depositor's remark. Unless noted, calls come from the whole dose curve; as a rule, active = well fitted curve in the direction sought with a large enough effect; inconclusive = small, poorly fitted or top-dose-only effect, or another doubt; inactive = no such curve, though single readings can be large; an effect the other way counts as inactive or inconclusive.
SMILES,MCF10A rerep,IL-1B inflam inh,Vif-APOBEC3G blk,Vif-A3F inh,SW480 rereplic,Giardia killer
O=C(Nc1nc(-c2ccccn2)cs1)c1ccc(Br)s1,26µM*,100,4%,-6%,2.1µM*,-2
O=C(NCCc1ccc(Cl)cc1)c1ccc(CS(=O)Cc2cccc(Cl)c2)o1 (configuration not stated),.,.,5%,2%,.,.
CCCCN(CCCC)c1nc2ccccc2nc1NS(=O)(=O)c1ccc(NC(C)=O)cc1,12µM*,16,1%,-1%,21µM*,2
N#C/C(=C\c1ccc(F)cc1)C(=O)NCC1CCCO1 (configuration not stated),.,.,0%,3%,.,.
Nc1nc(SCc2ccccc2)c2[nH]cnc2n1,1%,-23,-7%,7%,57%,-2
O=C(NCC(c1cccnc1)N1CCc2ccccc2C1)c1ccc(F)c(F)c1 (configuration not stated),.,.,4%,4%,.,.
COc1ccc(S(=O)(=O)Nc2cc3c(C(C)=O)c(C)oc3c3ccccc23)cc1,?,74,?,-10%,5.2µM*,5
N=c1c(C(=O)NC2CCCCC2)cc2c(=O)n3ccccc3nc2n1Cc1cccnc1,?,23,-1%,-11%,15µM*,16
Cc1ccc(C(=O)Nc2ccc(Br)cc2)cc1S(=O)(=O)NCc1ccccc1,.,.,-1%,-16%,.,.
COc1ccc(SCC(Cc2ccccc2)N2CCN(CC(C)C)CCC2=O)cc1 (configuration not stated),.,.,?,.,.,-17
CC1CCN(c2ccc3c(c2)S(=O)(=O)c2cccc(C(=O)NCc4cccc(F)c4)c2C3=O)CC1,?,8,20µM*,?,10%,-17
CCCc1[nH]nc2c1C(c1ccc(O)c(OC)c1)C(C#N)=C(N)O2 (configuration not stated),?,-67*,-15%,4%,7%,-4
COC1(OC)C=CC(=O)C=C1NC(=O)c1ccccc1OC(C)=O,4.1µM*,.,?,4%,?,-19
c1cnc2c(SCc3ccc(-c4nnco4)cc3)cccc2c1,4%,-67*,-10%,-2%,?,0
CCOC(=O)c1c(NC(=O)C2C3C=CC(C3)C2C(=O)O)sc2c1CC(C)CC2 (configuration not stated),-6%,15,-8%,11%,-9%,-11
Oc1c(Cl)cc(Cl)cc1/C=N/Nc1ncc(Br)cn1,?,10,-4%,?,0.16µM*,-9
Cc1cccc(NC(=S)NCc2ccc3c(c2)cc(C)n3C)c1C,13µM*,-4,0%,-29%,?,-13
Cc1oc2c(cc(NS(=O)(=O)c3ccc(C(C)C)cc3)c3ccccc32)c1C(=O)O,?,39,-9%,?,?,1
O=C(Nc1ccc(S(=O)(=O)N2CCOCC2)cc1)c1ccc([N+](=O)[O-])o1,?,-100*,-12%,10%,-9%,-83*
Cc1occc1-c1nnc(-c2cc([N+](=O)[O-])cc([N+](=O)[O-])c2)o1,0%,17,-10%,-32%,13µM*,-22
Nc1nccc(-c2nn(-c3ccc(Cl)cc3)ccc2=O)n1,1%,3,0%,-3%,-3%,-14
CCC(C(=O)NCc1ccco1)N(C(=O)CNS(=O)(=O)c1ccccc1)C1CCCCC1 (configuration not stated),4.1µM*,-12,0%,0%,7%,2
COc1ccc(C(=O)N(CCc2ccccc2)Cc2cccs2)c(OC)c1,138%,-78*,-1%,-11%,?,10
Cn1cccc1CC(=O)N/N=C/c1ccc(Cl)c([N+](=O)[O-])c1,2%,-90*,1%,-4%,0%,-7
CCOc1ccc(/C=C2\SC(=S)N(CCC(=O)N(CCO)c3ccccc3)C2=O)cc1,-3%,-81*,0%,0%,?,-3
SMILES,MCF10A rerep,IL-1B inflam inh,Vif-APOBEC3G blk,Vif-A3F inh,SW480 rereplic,Giardia killer
O=C(NC1CCCCC1)C(c1cccnc1)N(C(=O)CCl)c1cccc(Cl)c1 (configuration not stated),13µM*,-93*,-27%,-5%,4.1µM*,-1
C#CCOCCOCCOCCNc1nc(N2CCN(C(=O)CCCCCCCCCCNC(=O)Cn3cc(CCCCCN)nn3)CC2)nc(N2CCN(C(=O)CCCCCCCCCCNC(=O)[C@H]([C@@H](C)CC)n3cc(CCCCN=C(N)N)nn3)CC2)n1,?,-110*,-26%,8%,?,?
CC(C)C(=O)N1CCN(c2ccccc2NC(=O)COc2ccc(C3CCCCC3)cc2)CC1,18µM*,?,0%,2%,?,11
COCCn1c(C)cc(O)c(C(c2ccccc2)N2CCC(C)CC2)c1=O (configuration not stated),.,.,-3%,-3%,.,.
CN(C)CCCN(C(=O)c1ccc(S(=O)(=O)N2CCOCC2)cc1)c1nc2cc3c(cc2s1)OCO3,1%,-11,1%,-8%,?,-7
O=C(Nc1ccc(N2CCCCC2)cc1)c1ccccn1,?,-3,1%,2%,9%,-102*
O=C(Nc1ccccc1C(=O)OCc1cc(=O)n2ccsc2n1)c1cccc(F)c1,.,.,5%,1%,.,.
CCc1ccccc1NC(=O)CN(c1ccccc1)S(=O)(=O)c1ccsc1C(=O)OC,.,.,0%,-3%,.,.
CC[C@H](c1ccc(O)cc1)[C@@H](CC)c1ccc(O)cc1,11µM*,.,.,.,2%[20.6 µM],.
O=C(CCC(=O)Nc1ccc(F)cc1)N/N=C/c1cc([N+](=O)[O-])ccc1O,17%,23,-8%,12%,?,3
COc1ccccc1N1CCN(C2CCN(S(=O)(=O)c3ccc4ccccc4c3)CC2)CC1,10%,-62*,-1%,0%,15%,-28
Clc1ccc(-c2nnc(Sc3nc4ccccc4o3)c3ccccc23)cc1,?,-104*,-18%,7%,-4%,-6
CC(=O)NS(=O)(=O)c1ccc(NC(=O)c2cc3c(=O)n4ccccc4nc3s2)cc1,?,6,-3%,1%,?,5
Cc1ccc(OCC(O)Cn2c(=N)n(CCN3CCOCC3)c3ccccc32)cc1 (configuration not stated),13%,?,0%,8%,-1%,3
O=S(=O)(Nc1ccc(-c2ccc(N3CCCC3)nn2)cc1)c1ccc(OC(F)(F)F)cc1,.,.,-2%,1%,.,.
Cc1ccc(C)c(Cn2c(=O)n(CCCCC(=O)NCc3ccc4c(c3)OCO4)c(=O)c3ccccc32)c1,.,.,-9%,-5%,.,.
CCOCCc1nn2c(=O)cc(COC(=O)c3cccc(C)c3)nc2s1,.,.,-4%,-10%,.,.
CC(C)(CNC(=O)c1cc([N+](=O)[O-])ccc1N1CCC(Cc2ccccc2)CC1)N1CCOCC1,13%,-57*,5%,1%,-4%,-11
Clc1ccc(C2=NNC(=NCc3ccccc3)SC2)cc1,0%,-4,0%,-5%,-8%,6
O=C(NCc1ccccc1)c1c(Cl)nc(Cl)c(Cl)c1Cl,18µM*,-107*,?,-2%,6.5µM*,-6
CC(=O)Nc1ccc2c(=O)n(-c3ccccc3)sc2c1,.,-104*,-11%,2%,.,.
Cc1ccc2nc(Nc3nc(-c4ccccc4)cc(=O)[nH]3)nc(C)c2c1,?,?,-3%,-12%,11%,1
